This is an account of results in PubChem BioAssay AID463212 (Sanford-Burnham Center for Chemical Genomics, 2010).

Among all 330,000 compounds or so, about 4,400 (1.3%) were called active.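 How the source made its calls: active means growth inhibition of the mutant yeast at or above 50%; inactive means the rest.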 What follows is part of a selection rich in actives, with near analogues and random picks from the rest.

This experiment in a line: growth inhibition of tim23-1 ts yeast – luminescence, uHTS, primary screen (AID 463212).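 Further: temperature-sensitive mutant grown at 25 °C; plate controls were DMSO-treated mutant yeast for no effect and medium wells lacking yeast for full effect.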 The note with it: S. cerevisiae tim23-1 growth, BacTiter-Glo luminescence, 24 h; at 20 µM; stronger effect = higher value.
On to `COc1cc(/C=N/NC(=O)CNC(=O)c2ccncc2)ccc1OC(C)=O`, for which the inhibition (in general, the relative decrease from the control value, in per cent) was -0.262% (inactive).
Under `COc1ccc(CNC(=O)c2cc(=O)c3c(C)cc(C)cc3o2)cc1` stands 28.5% (inactive); under `CCCOc1ccc(CN(CCO)CCO)cc1C(=O)OC`, 1.64% (inactive); under `COc1ccc(/C=C(\C#N)C(=O)ONC2=NCCCCC2)cc1`, 68.2% (active).
Turning to `NC(=O)c1oc2ccccc2c1NC(=O)CS(=O)(=O)c1ccccc1`, the inhibition is 6.4% (inactive).
In the case of `CCCc1cc(=O)[nH]c(SCC(=O)N2C(C)CCCC2C)n1` (configuration not stated), the inhibition is 0.431% (inactive).
`COc1ccc(S(=O)(=O)N2CCOCC2)cc1NC(=O)Cc1c(F)cccc1Cl`: the inhibition is 5.42% (inactive).
Under `N#CC(Cc1cc2ccccc2n1S(=O)(=O)c1ccccc1)OCc1ccccc1` (configuration not stated) stands 30.3% (inactive).
For `CN1C(=O)/C(=C\c2cc(Br)cs2)c2ccccc21` the value was 24.9% (inactive); for `CCOc1ccccc1/C=c1\sc2nc(-c3ccco3)nn2c1=O`, 52.2% (active); for `Cc1cccc(NC(=O)c2ccc([N+](=O)[O-])o2)c1`, 7.53% (inactive).
Under `O=C(OCC(=O)N1CCCCCC1)c1cnc(Cl)c(Cl)c1` stands 2.9% (inactive).
With `CC(C)(C)NC(=O)CN1CCC(NC(=O)C23CC4CC(CC(C4)C2)C3)CC1`, the inhibition was 18% (inactive).
Under `CCOc1ccc(CCNC(=O)COC(=O)CCS(=O)(=O)c2ccc(C)cc2)cc1OCC` stands 8.24% (inactive).
For `OCCN1CCN(c2nnc(-c3ccccc3)c3ccccc23)CC1` the value was -13.1% (inactive).
Under `O=C(Cc1c(F)cccc1Cl)Nc1ncc([N+](=O)[O-])s1` stands 55.4% (active); under `c1ccc(-c2nnc3n2NC(c2ccc4c(c2)OCO4)S3)cc1` (configuration not stated), 57.2% (active); under `CCc1ccc(Oc2nc([N+](=O)[O-])nn2C)cc1`, 27.6% (inactive).
In the case of `COC(=O)NNC1=CC(=O)CC(C)(C)C1`, the inhibition is -3.94% (inactive).
For `O=C(COC(=O)c1ccc(Cl)nc1)NCc1ccc2c(c1)OCO2` the value was 6.05% (inactive).
As to `O=C(N/N=C/c1ccco1)c1csc2c1CCCC2`, the inhibition is 22.8% (inactive).
For `COc1ccc(NC(=O)Nc2cccc3cccnc23)cc1` the value was 58.6% (active); for `CCOC(=O)c1cc2cc(-c3c(C(=O)OCC)oc4cc(O)cc(O)c4c3=O)ccc2o1`, 14.3% (inactive); for `O=C(NCc1ccc2c(c1)OCO2)C1CCCN(S(=O)(=O)c2cccs2)C1` (configuration not stated), 7.36% (inactive).
For `O=C(Oc1c(-c2ccco2)oc2ccccc2c1=O)c1cccnc1` the value was 51.2% (active); for `CCCCN1C(=O)CC(N2CCOCC2)C1=O` (configuration not stated), -1.61% (inactive); for `Nc1nc2n(n1)C(c1ccco1)CC(c1ccc(Cl)c(Cl)c1)N2` (configuration not stated), 20.6% (inactive).
Under `C/C(=N\NC(=O)c1ccc(NS(=O)(=O)c2cccs2)cc1)c1ccc2ccccc2c1` stands 10.6% (inactive); under `Cc1cccc(CS(=O)(=O)c2ncc(Cl)c(C(=O)Nc3ccc(F)cc3)n2)c1`, 39.1% (inactive).
With `Cc1cc(/C=C(/C#N)C(=O)Nc2ccc(Cl)cc2)c(C)n1-c1cccnc1`, the inhibition was 5.94% (inactive).
With `Cc1cc(NC(=O)CSCc2nc(-c3cccc(Cl)c3)oc2C)no1`, the inhibition was 1.1% (inactive).
As to `Cc1ccc(-c2csc(NCCc3nc4cc(Cl)c(Cl)cc4n3CCOCCO)n2)cc1`, the inhibition was 25.4% (inactive).
Take `O=C(COC(=O)Cc1ccc([N+](=O)[O-])cc1)NC1CCCCCC1`: the inhibition was 19.1% (inactive).
For `Cc1ccsc1C(=O)NNC(=O)COc1ccc(Br)cc1` the value was -6.92% (inactive); for `CC[C@]12c3[nH]c4ccc(OC)cc4c3CCN1C(=O)C(CC(=O)NCCN1CCOCC1)C[C@@H]2C(=O)N1CCN(C(=O)C2CC2)CC1` (some centres not stated), 26.2% (inactive).
For `COc1ccc(-c2sc3ccccc3c2-c2ccc(OCCN3CCOCC3)cc2)cc1` the value was 28% (inactive); for `O=C(O)c1ccc(/C=N/NC(=S)NCc2ccccc2)cc1`, -1.86% (inactive); for `C/C(=N\NC(=S)NCc1ccccc1)c1ccc(Cl)cc1`, 56% (active).
In the case of `O=C(NCc1ccc2c(c1)OCO2)c1c(O)nc2sccn2c1=O`, the inhibition is 68.2% (active).
Regarding `NS(=O)(=O)c1ccc(NC(=S)NC(=O)c2cccc(Br)c2)cc1`, the inhibition was 28.3% (inactive).
For `O=C(/C=C/c1ccc(Cl)cc1Cl)c1cccnc1` the value was 31.1% (inactive); for `COc1ccc2nc(NC(=O)[C@@H]3CCCN3C(=O)c3cccs3)sc2c1`, 25.9% (inactive).
For `Cc1cc(C)c(S(=O)(=O)c2ccccc2)c(OC(=O)c2c(F)cccc2Cl)n1` the value was 64.7% (active); for `CN=C(c1ccccc1)c1c(C)cccc1C`, 3.2% (inactive); for `Cc1[nH]n(C)c(=O)c1N=Nc1ccc(S(C)(=O)=O)cc1`, 11.7% (inactive).
For `N#C/C(=C\c1ccc(O)c(O)c1)C(=O)NCc1ccccc1` the value was 12.3% (inactive).
For `CCc1nnc(NS(=O)(=O)c2ccc(NC(=O)c3cccc(OC(F)(F)C(F)F)c3)cc2)s1`, the inhibition was -1.08% (inactive).
With `O=C(COC(=O)/C=C/c1cn(-c2ccccc2)nc1-c1cccnc1)Nc1ccc(Cl)cc1Cl`, the inhibition was 20.1% (inactive).
Take `O=C(Nc1ccc(N2CCOCC2)cc1)c1ccc2c(c1)OCO2`: the inhibition was 10.9% (inactive).
Under `CN(C(=O)CC(NC(=O)c1ccccc1)(c1ccccc1)c1ccccc1)c1ccccc1` stands 51.5% (active); under `Cc1ccc(C)c(OCc2cc(C(=O)N3CCN(c4cnccn4)CC3)no2)c1`, 23.9% (inactive).
Under `O=C(N/N=C\c1ccc(-c2ccc(Cl)c(Cl)c2)o1)C(=O)N1CCCC1` stands -5.25% (inactive); under `O=Cc1cn(-c2ccccc2)nc1-c1ccccn1`, 58.8% (active); under `CC(C)CC(=O)N1CCN(Cc2ccccc2Br)CC1`, 1.68% (inactive).
For `CCc1ccc(NC(=O)CS(=O)CC(=O)N2CCN(c3ccccc3F)CC2)cc1` (configuration not stated) the value was -23.1% (inactive); for `O=C(COc1ccc(Cl)cc1Cl)N/N=C/c1ccccn1`, 39% (inactive); for `Cc1c(NC(=O)CCC2CCCCC2)cc(C(=O)N2CCOCC2)cc1[N+](=O)[O-]`, 7.43% (inactive).
For `O=C(NC1CCCC1)C(c1ccc(Cl)cc1)N(C(=O)c1csnn1)C1CC1` (configuration not stated), the inhibition is 11.6% (inactive).
Turning to `N/C(=N\OC(=O)c1cc(-c2ccccc2)nc2ccccc12)c1ccncc1`, the inhibition was 79.2% (active).
For `Cc1c(Br)ccc(NC(=O)COc2ccccc2C(N)=O)c1C` the value was 3.99% (inactive).
For `C/C(N)=C(/C#N)C(=O)COC(=O)c1cc(-c2ccc(C)cc2)nc2ccccc12` the value was 3.42% (inactive); for `COc1ccc(-c2onc(C)c2-c2ccc3c(c2)OCCO3)c(O)c1`, 28.1% (inactive).
